According to ChEMBL document CHEMBL3988442, “University of Dundee, Small-Polar-MMV Screening Library” (2021):
For some of these results: Entries with a potency or affinity are not part of this list.

Key:
Design in all cases: scale not given: direction of the effect not stated beside the values
[1] = biological target: Protein translocase subunit SecA (Escherichia coli (strain K12)) (UniProt P10408); assay: Assay to Identify E. coli SecA ATPase Inhibitors; type: functional; conditions: 30 µM
[2] = biological target: T1, Ubiquitin-activating enzyme e1, putative (Leishmania donovani (strain BPK282A1)) (UniProt E9BSI1); assay: Leishmania donovani Ubiquitin Activating Enzyme (LdE1); type: functional; conditions: 30 µM
T1 sequence (whole entry): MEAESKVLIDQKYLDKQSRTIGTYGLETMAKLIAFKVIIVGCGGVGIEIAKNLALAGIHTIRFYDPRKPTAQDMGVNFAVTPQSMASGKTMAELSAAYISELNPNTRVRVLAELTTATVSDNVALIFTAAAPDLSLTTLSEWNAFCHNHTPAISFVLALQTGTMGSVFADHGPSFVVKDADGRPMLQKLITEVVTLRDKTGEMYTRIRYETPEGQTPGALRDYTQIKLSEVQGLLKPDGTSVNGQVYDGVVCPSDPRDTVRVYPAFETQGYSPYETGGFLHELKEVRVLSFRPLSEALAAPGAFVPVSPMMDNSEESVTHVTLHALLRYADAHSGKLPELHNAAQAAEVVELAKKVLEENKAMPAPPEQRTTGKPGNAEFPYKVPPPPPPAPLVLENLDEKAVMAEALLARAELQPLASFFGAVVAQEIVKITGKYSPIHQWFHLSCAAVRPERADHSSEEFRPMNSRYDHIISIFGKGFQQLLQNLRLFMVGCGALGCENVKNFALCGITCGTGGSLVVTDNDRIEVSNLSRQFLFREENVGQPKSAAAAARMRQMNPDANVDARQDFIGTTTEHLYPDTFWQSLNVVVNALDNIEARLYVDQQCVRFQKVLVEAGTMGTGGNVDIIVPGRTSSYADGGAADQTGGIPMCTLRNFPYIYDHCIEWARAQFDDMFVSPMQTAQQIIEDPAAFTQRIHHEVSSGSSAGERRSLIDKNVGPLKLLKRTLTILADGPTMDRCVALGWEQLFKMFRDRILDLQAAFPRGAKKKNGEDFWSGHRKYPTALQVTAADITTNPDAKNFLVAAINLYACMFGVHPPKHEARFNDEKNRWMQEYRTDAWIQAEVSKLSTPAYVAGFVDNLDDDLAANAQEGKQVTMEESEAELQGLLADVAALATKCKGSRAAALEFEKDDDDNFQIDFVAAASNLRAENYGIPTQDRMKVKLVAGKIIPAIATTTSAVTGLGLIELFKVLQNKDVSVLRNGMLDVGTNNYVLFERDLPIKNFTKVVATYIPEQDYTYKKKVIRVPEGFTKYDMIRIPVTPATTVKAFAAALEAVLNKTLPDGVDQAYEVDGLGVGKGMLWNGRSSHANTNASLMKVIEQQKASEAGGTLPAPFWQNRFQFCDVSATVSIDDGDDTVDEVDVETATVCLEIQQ

[3] = biological target: AMP-activated protein kinase, AMPK (Homo sapiens) (UniProt P54646+O43741+P54619+Q9UGJ0+Q9Y478+Q13131+Q9UGI9); assay: AMP-dependent Kinase enzyme assay. An in vitro enzyme assay that detects ADP turnover that is directly proportional to AMPK activity. This uses naive AMPK that is activated during the assay with MK-8722; type: functional; conditions: 30 µM
[4] = biological target: Sialic acid-binding Ig-like lectin 9 (Homo sapiens) (UniProt Q9Y336); assay: Hs-Siglec9 ALPHAscreen SOP 20170721; conditions: 10 µM
Sialic acid-binding Ig-like lectin 9 (Homo sapiens), sequence (Q9Y336 whole entry): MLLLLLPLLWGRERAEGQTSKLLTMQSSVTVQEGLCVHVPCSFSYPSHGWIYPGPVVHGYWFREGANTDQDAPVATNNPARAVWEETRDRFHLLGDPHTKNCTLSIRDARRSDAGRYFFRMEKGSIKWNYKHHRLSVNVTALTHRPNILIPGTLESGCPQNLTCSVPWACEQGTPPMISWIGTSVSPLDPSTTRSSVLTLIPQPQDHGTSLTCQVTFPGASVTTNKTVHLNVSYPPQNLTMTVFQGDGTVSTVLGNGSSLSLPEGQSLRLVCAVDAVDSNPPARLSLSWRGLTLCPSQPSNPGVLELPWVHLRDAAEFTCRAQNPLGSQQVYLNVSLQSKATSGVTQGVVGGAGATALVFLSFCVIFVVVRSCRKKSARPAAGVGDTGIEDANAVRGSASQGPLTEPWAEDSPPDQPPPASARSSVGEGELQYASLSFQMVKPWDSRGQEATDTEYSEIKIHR

Trypanosoma cruzi = assay: Trypanosoma cruzi phosphomannomutase and mannose-1-phosphate guanylyltransferase assay; type: functional; conditions: 10 µM
[5] = biological target: T2, Arginase-2, mitochondrial (Homo sapiens) (UniProt P78540); assay: in vitro enzyme assay to detect the production of urea directly proportional to the activity of Arginase II; type: functional; conditions: 33.3 µM; further: in the data most compounds retested in dose-response had high values
T2 sequence (whole entry): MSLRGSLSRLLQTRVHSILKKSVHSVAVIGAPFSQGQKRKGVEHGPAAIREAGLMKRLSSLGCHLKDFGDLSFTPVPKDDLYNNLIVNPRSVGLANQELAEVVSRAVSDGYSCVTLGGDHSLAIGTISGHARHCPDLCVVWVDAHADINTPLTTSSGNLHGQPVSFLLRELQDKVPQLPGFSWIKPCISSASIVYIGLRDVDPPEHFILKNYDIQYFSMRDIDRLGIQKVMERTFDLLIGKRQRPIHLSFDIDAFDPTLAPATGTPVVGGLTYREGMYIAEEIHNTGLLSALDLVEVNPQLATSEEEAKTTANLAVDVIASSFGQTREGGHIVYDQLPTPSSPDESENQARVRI

[6] = biological target: T3, Proteasome subunit beta (Trypanosoma cruzi) (UniProt O96673); assay: Trypanosoma cruzi proteasome chymotrypsin-like activity (TcProtChymo) assay.; further: in the data most compounds retested in dose-response had high values; type: functional; conditions: 9.37 µM
T3 sequence (whole entry): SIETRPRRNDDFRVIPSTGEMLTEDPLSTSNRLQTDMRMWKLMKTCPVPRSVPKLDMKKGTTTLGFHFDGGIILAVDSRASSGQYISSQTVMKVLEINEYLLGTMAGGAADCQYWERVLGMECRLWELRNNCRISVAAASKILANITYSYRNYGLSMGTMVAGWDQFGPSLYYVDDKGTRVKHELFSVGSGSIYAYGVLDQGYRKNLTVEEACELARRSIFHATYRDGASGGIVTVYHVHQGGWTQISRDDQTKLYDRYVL

Homo sapiens = species on record: Homo sapiens; assay: To identify inhibition of the IFN signalling (Jak-Stat) pathway via expression of an eGFP reporter gene under the control of an IFN-stimulated response element (ISRE) containing MxA promoter.; type: functional; conditions: 30 µM
[7] = biological target: T4, Tyrosyl-tRNA synthetase, putative (Trypanosoma cruzi (strain CL Brener)) (UniProt Q4DSP6); assay: Trypanosoma cruzi tyrosyl tRNA synthetase (TcYRS) _High Tyrosine SOP; type: functional; conditions: 30 µM; further: in the data most compounds retested in dose-response had high values
T4 sequence (whole entry): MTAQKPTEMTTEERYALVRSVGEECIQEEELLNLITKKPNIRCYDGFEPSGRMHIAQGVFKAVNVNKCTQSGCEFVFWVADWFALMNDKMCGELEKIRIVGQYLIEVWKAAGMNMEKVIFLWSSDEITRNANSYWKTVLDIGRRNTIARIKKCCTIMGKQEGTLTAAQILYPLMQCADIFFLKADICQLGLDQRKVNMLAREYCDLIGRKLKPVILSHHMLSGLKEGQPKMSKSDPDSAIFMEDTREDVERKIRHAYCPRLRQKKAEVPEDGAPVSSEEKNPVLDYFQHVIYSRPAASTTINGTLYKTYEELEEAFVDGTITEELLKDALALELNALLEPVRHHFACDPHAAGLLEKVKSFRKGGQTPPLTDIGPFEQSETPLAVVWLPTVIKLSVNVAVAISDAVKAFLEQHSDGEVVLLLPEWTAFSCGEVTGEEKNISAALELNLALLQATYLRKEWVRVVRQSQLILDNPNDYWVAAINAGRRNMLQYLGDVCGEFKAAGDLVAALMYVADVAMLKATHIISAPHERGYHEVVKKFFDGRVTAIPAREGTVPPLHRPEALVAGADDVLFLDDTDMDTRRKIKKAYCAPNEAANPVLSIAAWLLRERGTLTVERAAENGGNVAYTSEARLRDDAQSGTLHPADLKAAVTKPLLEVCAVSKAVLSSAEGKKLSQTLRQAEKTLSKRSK

[8] = biological target: T4, Tyrosyl-tRNA synthetase, putative (Trypanosoma cruzi (strain CL Brener)); assay: Trypanosoma cruzi tyrosyl tRNA synthetase (TcYRS) SOP; type: functional; conditions: 30 µM
[9] = biological target: Chromo domain-containing protein 1 (Saccharomyces cerevisiae (strain ATCC 204508 / S288c) (Baker's yeast)) (UniProt P32657); assay: ScCHD-1 Enzyme Inhibition Assay; type: functional; conditions: 30 µM; further: in the data most compounds retested in dose-response had high values
Chromo domain-containing protein 1 (Saccharomyces cerevisiae (strain ATCC 204508 / S288c) (Baker's yeast)), sequence (P32657 whole entry, the tested form may be a part): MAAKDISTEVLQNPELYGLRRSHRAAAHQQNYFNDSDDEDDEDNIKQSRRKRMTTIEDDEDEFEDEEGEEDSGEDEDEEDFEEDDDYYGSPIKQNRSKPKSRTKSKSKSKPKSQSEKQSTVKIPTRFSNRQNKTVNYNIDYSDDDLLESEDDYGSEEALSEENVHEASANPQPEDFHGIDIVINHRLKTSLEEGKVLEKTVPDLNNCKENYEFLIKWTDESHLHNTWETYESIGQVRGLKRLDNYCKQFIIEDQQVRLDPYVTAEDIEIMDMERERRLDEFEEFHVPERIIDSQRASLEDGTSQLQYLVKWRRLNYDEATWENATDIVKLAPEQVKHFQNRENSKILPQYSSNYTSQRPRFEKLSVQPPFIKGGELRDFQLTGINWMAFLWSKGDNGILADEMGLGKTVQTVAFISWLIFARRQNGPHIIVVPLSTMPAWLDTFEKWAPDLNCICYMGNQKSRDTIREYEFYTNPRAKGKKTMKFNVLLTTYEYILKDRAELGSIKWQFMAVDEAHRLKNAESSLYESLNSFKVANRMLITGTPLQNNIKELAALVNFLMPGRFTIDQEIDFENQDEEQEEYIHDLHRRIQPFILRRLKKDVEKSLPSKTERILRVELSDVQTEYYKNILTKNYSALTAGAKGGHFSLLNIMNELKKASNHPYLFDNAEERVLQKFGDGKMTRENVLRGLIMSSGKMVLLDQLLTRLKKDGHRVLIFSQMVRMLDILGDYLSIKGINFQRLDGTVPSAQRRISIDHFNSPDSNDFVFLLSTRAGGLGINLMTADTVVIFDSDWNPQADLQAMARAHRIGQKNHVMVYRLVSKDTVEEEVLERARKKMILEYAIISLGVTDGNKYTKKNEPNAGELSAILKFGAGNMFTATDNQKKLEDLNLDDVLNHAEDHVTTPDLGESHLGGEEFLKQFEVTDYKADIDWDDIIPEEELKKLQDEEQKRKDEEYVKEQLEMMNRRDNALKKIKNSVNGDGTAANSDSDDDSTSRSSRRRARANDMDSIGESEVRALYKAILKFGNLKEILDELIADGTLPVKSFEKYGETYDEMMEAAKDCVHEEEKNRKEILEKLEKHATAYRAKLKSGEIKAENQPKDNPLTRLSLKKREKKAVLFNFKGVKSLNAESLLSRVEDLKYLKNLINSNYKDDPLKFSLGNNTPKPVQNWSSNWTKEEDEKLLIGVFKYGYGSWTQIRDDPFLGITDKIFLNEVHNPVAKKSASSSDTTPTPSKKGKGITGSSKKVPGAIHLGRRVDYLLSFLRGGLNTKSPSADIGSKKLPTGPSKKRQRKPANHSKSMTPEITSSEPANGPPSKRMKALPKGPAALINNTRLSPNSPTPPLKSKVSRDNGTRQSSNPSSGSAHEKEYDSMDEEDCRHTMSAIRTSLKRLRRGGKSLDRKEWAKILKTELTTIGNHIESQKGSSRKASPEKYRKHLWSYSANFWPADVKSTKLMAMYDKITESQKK

Protein translocase subunit SecA (Escherichia coli (strain K12)), sequence (P10408 whole entry): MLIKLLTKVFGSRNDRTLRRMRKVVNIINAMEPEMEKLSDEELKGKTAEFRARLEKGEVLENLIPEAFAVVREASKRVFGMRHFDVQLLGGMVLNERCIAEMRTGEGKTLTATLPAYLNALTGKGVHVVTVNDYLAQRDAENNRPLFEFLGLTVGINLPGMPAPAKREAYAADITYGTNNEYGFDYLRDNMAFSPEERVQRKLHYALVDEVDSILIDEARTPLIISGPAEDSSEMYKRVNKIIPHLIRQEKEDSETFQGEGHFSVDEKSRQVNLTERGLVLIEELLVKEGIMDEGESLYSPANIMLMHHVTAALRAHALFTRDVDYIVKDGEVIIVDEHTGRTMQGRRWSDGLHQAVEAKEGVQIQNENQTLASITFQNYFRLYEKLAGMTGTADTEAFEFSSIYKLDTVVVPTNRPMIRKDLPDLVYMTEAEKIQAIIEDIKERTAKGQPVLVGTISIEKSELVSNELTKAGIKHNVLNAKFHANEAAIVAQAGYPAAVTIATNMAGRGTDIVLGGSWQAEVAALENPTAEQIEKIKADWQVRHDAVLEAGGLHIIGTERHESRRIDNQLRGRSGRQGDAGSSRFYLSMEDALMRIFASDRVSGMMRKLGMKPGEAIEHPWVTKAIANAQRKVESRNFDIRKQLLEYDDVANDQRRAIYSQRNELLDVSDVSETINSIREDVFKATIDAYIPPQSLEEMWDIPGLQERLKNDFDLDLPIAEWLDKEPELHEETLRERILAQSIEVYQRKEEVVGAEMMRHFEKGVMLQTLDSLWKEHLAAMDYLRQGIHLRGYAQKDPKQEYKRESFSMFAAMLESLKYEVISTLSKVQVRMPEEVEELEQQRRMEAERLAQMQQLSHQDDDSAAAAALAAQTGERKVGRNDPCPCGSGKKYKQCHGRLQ

CNc1nc(C)c(C(=O)N2CCCCC2CN2CCCCCC2)s1 (stereo unspecified)
Percent Effect [1]: -4.61% | Percent Effect [2]: 21.3% | Percent Effect [3]: -1.92% | Percent Effect [4]: 0.892% | Percent Effect (Trypanosoma cruzi): 3.74% | Percent Effect [5]: -1.63% | Percent Effect [6]: 8.72% | Percent Effect (Homo sapiens): -1.85% | Percent Effect [7]: 11.7% | Percent Effect [8]: 19.2% | Percent Effect [9]: -9.37%

COc1ccnc(C(=O)N2CCCC(c3noc(C)n3)C2)c1 (stereo unspecified)
Percent Effect [1]: -0.16% | Percent Effect [2]: -7.59% | Percent Effect [3]: 1.48% | Percent Effect [4]: 5.56% | Percent Effect (Trypanosoma cruzi): -0.85% | Percent Effect [5]: 0.76% | Percent Effect [6]: 3.03% | Percent Effect (Homo sapiens): -3.33% | Percent Effect [7]: -2.46% | Percent Effect [8]: -1.27% | Percent Effect [9]: -3.23%

Cc1csc(Nc2cc(C3CCCCN3C)nc(C)n2)n1 (stereo unspecified)
Percent Effect [1]: 1.97% | Percent Effect [2]: 8% | Percent Effect [3]: 7.4% | Percent Effect [4]: -13.6% | Percent Effect (Trypanosoma cruzi): -5.71% | Percent Effect [5]: 3.5% | Percent Effect [6]: 17.5% | Percent Effect (Homo sapiens): 14.7% | Percent Effect [7]: 4.25% | Percent Effect [8]: 6.41% | Percent Effect [9]: -0.0696%

CN(C)C(CNC(=O)NCCc1cccc(O)c1)c1ccco1 (stereo unspecified)
Percent Effect [1]: -1.55% | Percent Effect [2]: 5.41% | Percent Effect [3]: 0.167% | Percent Effect [4]: 22.4% | Percent Effect (Trypanosoma cruzi): 3.81% | Percent Effect [5]: 6.7% | Percent Effect [6]: 13% | Percent Effect (Homo sapiens): -1.66% | Percent Effect [7]: 0% | Percent Effect [8]: 6.17% | Percent Effect [9]: -9.98%

Cc1cccc(-c2ccc3nc(C4CCN(CC5CC5)CC4)nn3c2)c1
Percent Effect [1]: -0.334% | Percent Effect [2]: 5.48% | Percent Effect [3]: -2.67% | Percent Effect [4]: 13.9% | Percent Effect (Trypanosoma cruzi): 3.77% | Percent Effect [5]: -0.399% | Percent Effect [6]: 10.2% | Percent Effect (Homo sapiens): 8.44% | Percent Effect [7]: 3.12% | Percent Effect [8]: 8.64% | Percent Effect [9]: -2.92%

CCc1nc(C)c(C(=O)N2C[C@H]3CC[C@@H]2CN(S(=O)(=O)N(C)C)C3)s1
Percent Effect [1]: -5.92% | Percent Effect [2]: 2.67% | Percent Effect [3]: -0.605% | Percent Effect [4]: -2.09% | Percent Effect (Trypanosoma cruzi): -8.28% | Percent Effect [5]: -2.08% | Percent Effect [6]: 15.9% | Percent Effect (Homo sapiens): 21.2% | Percent Effect [7]: -0.546% | Percent Effect [8]: 3.7% | Percent Effect [9]: -4.98%

Cn1cc(CN2CC[C@@H]3[C@@H](CCC(=O)N3CCC3=CCCCC3)C2)cn1
Percent Effect [1]: -5.13% | Percent Effect [2]: 8.22% | Percent Effect [3]: 4.85% | Percent Effect [4]: 0.26% | Percent Effect (Trypanosoma cruzi): 0.992% | Percent Effect [5]: -2.79% | Percent Effect [6]: 10.7% | Percent Effect (Homo sapiens): -22.4% | Percent Effect [7]: 0% | Percent Effect [8]: 1.24% | Percent Effect [9]: 1.06%

CN(C)c1ncc(-c2cc(C(=O)O)n(CC3CC3)c2)cn1
Percent Effect [1]: -1.6% | Percent Effect [2]: -2.7% | Percent Effect [3]: 5.47% | Percent Effect [4]: -3.4% | Percent Effect (Trypanosoma cruzi): 1.95% | Percent Effect [5]: -0.833% | Percent Effect [6]: 7.69% | Percent Effect (Homo sapiens): 7.22% | Percent Effect [7]: 5.94% | Percent Effect [8]: -3.66% | Percent Effect [9]: -8.88%

CCc1nc(C)c(C(=O)NCCNc2cnccn2)s1
Percent Effect [1]: -1.34% | Percent Effect [2]: 21.1% | Percent Effect [3]: -0.0117% | Percent Effect [4]: -1.62% | Percent Effect (Trypanosoma cruzi): 1.77% | Percent Effect [5]: -1.44% | Percent Effect [6]: 15.8% | Percent Effect (Homo sapiens): 4.13% | Percent Effect [7]: 9.36% | Percent Effect [8]: 25.9% | Percent Effect [9]: -8.55%

Cc1ccc(C(=O)NS(=O)(=O)c2cccc3cnccc23)c(=O)[nH]1
Percent Effect [1]: -5.08% | Percent Effect [2]: 13.5% | Percent Effect [3]: -0.0909% | Percent Effect [4]: 7.48% | Percent Effect (Trypanosoma cruzi): 0.65% | Percent Effect [5]: 1.66% | Percent Effect [6]: 6.64% | Percent Effect (Homo sapiens): 13% | Percent Effect [7]: 6.93% | Percent Effect [8]: 15.8% | Percent Effect [9]: 2.35%

Cc1cnn(CCC(=O)N2CCN(c3ncccc3Cl)CC2)c1
Percent Effect [1]: -2.22% | Percent Effect [2]: 3.8% | Percent Effect [3]: 10.2% | Percent Effect [4]: 2% | Percent Effect (Trypanosoma cruzi): -4.21% | Percent Effect [5]: 1.94% | Percent Effect [6]: 10.3% | Percent Effect (Homo sapiens): 18.8% | Percent Effect [7]: 1.04% | Percent Effect [8]: 2.53% | Percent Effect [9]: -5.44%
